# Hit rate of the full screen: of about 310,000 compounds, about 14,000 (4.5%) showed an effect of 50% or more. Effects have a minus sign here. The sample as a whole holds a higher share of strong results than the screen did.
# Biological target: human ether-à-go-go-related gene (hERG) potassium channel (human, UniProt Q12809)
# Assay: primary screen, population patch clamp on CHO cells stably expressing hERG; higher = less effect of the substance
# 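Also: peak tail current of the secondary pulse compared with the same well before compound.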
# human ether-à-go-go-related gene (hERG) potassium channel, sequence (Q12809 whole entry, looked up): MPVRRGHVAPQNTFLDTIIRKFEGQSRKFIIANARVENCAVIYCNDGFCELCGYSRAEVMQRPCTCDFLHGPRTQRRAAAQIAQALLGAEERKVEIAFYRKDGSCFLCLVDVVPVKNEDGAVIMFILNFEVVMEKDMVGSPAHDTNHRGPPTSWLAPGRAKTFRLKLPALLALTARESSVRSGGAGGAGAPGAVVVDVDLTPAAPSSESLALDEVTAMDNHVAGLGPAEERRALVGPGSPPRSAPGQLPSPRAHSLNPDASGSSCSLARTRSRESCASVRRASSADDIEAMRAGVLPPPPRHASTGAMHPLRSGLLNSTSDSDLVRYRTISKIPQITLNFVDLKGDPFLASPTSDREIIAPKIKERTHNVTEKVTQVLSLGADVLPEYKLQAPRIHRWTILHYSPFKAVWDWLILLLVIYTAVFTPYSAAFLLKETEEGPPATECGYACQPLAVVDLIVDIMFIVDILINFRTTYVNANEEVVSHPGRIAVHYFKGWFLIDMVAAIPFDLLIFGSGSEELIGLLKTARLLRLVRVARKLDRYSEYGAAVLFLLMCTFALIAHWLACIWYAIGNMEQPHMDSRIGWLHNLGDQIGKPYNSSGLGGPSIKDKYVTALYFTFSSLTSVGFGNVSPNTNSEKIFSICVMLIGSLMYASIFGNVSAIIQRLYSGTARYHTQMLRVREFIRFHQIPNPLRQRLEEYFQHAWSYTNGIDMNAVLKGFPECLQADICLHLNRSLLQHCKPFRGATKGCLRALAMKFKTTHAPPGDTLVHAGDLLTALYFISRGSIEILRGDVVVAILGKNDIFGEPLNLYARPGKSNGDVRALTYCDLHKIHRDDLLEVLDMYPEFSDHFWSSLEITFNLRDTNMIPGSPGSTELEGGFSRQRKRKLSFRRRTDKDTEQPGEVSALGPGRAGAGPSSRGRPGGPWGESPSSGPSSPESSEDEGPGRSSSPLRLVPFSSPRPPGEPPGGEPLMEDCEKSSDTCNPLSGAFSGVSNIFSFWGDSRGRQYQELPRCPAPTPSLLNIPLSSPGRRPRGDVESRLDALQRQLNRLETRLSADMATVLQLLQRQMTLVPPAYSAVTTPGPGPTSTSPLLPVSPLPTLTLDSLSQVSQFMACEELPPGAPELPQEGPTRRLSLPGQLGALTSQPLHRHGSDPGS
row,Structure (SMILES),"hERG current change (%, negative = inhibition) at 10uM [%]"
1,CCOC(=O)N1CCC(NC(=O)c2oc3c(C)c(C)ccc3c2C)CC1,-32.2
2,O=C(Nc1ccccn1)C(F)(F)C(F)(F)C(F)(F)C(F)(F)C(=O)Nc1ccccn1,-18
3,Cc1cc(C)cc(-c2nnc(SCC(=O)NCc3cccs3)o2)c1,4.21
4,Cc1cc(OCc2cc(C(=O)N(Cc3nccn3C)C(C)C)no2)cc(C)c1Cl,-58.5
5,CCn1c(COc2ccc(=O)n(-c3ccccc3)n2)n[nH]c1=S,23.3
6,CC1(C)CC(NC(=O)c2ccc(Cl)c(S(=O)(=O)N(Cc3ccccc3)c3ccccc3)c2)CC(C)(C)N1,-62.3
7,Cc1ccc(-c2cc(-c3ccccc3)cc(-c3ccccc3)[n+]2-c2ccccc2C(=O)O)cc1.[O-][Cl+3]([O-])([O-])[O-],-21.5
8,Cc1ccc(-c2ccc(=O)n(CCC(=O)N3CCC4(CC3)OCCO4)n2)cc1,-64.5
9,COCCCN(C(=O)c1ccccc1)c1nc(-c2ccc(OC)cc2)cs1,18.3
10,Cl.Nc1ncnc2sc3c(c12)CCNC3,25.4
11,O=C1NC(=O)C(=Cc2csc3ccccc23)C(=O)N1,7.68
12,CCn1ncc(CN2CCCC(C(=O)c3cccc(OC(C)C)c3)C2)c1C (centres unmarked),-19.8
13,CC(=O)Nc1ccc(S(=O)(=O)N(C)CC(=O)OCC(=O)N2CCCCC2)cc1,-1.43
14,C/C(=N\Nc1cc(N2CCOCC2)nc(C)n1)c1ccc(F)cc1,-12
15,Cc1ccc(C(=O)C2CCN(CC(=O)Nc3ccc4c(c3)OCCO4)CC2)cc1,-2.3
16,Cc1nc(SCC(=O)NC2CCS(=O)(=O)C2)c2c(C)c(C)sc2n1 (centres unmarked),6.15
17,NC(=O)C1CCN(C(=O)c2cc3n(n2)C(C(F)(F)F)CC(c2ccco2)N3)CC1 (centres unmarked),14.8
18,NS(=O)(=O)c1ccc(CCNC(=O)Cn2c(=O)c3cccn3c3cccnc32)cc1,22.3
19,O=C(COC(=O)c1ccccn1)Nc1ccc2c(c1)OCO2,-65.5
20,Cc1cc(C)nc(-n2cc(C(=O)c3cc(F)ccc3O)cn2)n1,9.85
21,CCCCn1c(SCC(=O)N2CCOCC2)nc2ccccc2c1=O,-68.4
22,O=C(NCCCn1ccnc1)/C(=C\c1cccnc1)NC(=O)c1ccco1,-0.164
23,Cc1cc(N2CCN(Cc3ccc4c(c3)OCO4)CC2)n2ncnc2n1,7.64

row,Structure (SMILES),"hERG current change (%, negative = inhibition) at 10uM [%]"
1,O=C(O/N=C\c1ccc(N2CCOCC2)c([N+](=O)[O-])c1)c1ccc(F)cc1,-6.14
2,COc1cccc(C(=O)NC2CC3CCCC(C2)N3CC(=O)Nc2ccc(N(C)C)cc2)c1 (centres unmarked),-49.3
3,CC(CNCc1ccc2c(c1)OCO2)NCc1ccc2c(c1)OCO2 (centres unmarked),-54.5
4,N#Cc1ccsc1NC(=O)C1CCN(S(=O)(=O)c2cccs2)CC1,-20.2
5,CC1CCCN(C(=O)NC(=O)c2ccc(Cl)cc2)C1 (centres unmarked),3.85
6,CCOc1ccccc1NC(=O)c1cccc2c1C(=O)N(C1CCCCC1)C2,9.57
7,CCOC(=O)C1CCN(C/C=C/c2ccccc2OC)CC1,-20.5
8,Cc1ccccc1-n1nc(C(=O)c2cccs2)cc(-c2nc3ccccc3[nH]2)c1=N,-1.9
9,CCOc1ccccc1N1CCN(C(=O)CCCN2C(=O)c3cccc4cccc(c34)C2=O)CC1,-8.72
10,O=C(c1ccc2nc[nH]c2c1)N1CCN(c2cccc(C(F)(F)F)c2)CC1,-11.4
11,O=C1c2ccccc2CN1CCSC(=S)N1CCOCC1,-8.59
12,Cc1cccc(N2CC(C(=O)Nc3nnc(SCC(=O)Nc4cc(C)on4)s3)CC2=O)c1 (centres unmarked),23
13,CCN(CC)CCN(Cc1cc2ccc(C)c(C)c2[nH]c1=O)C(=S)NCc1ccco1,-51.4
14,O=C(CCN1CCOCC1)NCC(=O)Nc1ccc(Br)cc1C(=O)c1ccccc1,-49.5
15,COc1ccc(NC(=O)CN2CCN(CC(=O)Nc3ccccc3Cl)CC2)c(OC)c1,-78
16,CCOC(=O)/C=C1\SCC(=O)N1CC(=O)NCCOC,-10.2
17,c1ccc2c(N3CCCCC3)nc(N3CCCCC3)nc2c1,-39.1
18,N#C/C(=C\c1ccc(-c2nc3ccccc3s2)o1)C(N)=O,5.03
19,COc1ccc(C2N=C(N)N=C(N)N2c2ccccc2OC)cc1OC.Cl (centres unmarked),-11.7
20,O=[N+]([O-])c1ncn(C23CC4CC(CC(C4)C2)C3)n1,-8.76
21,CC12CC3CC(C)(C1)CC(C(=O)NCc1ccncc1)(C3)C2,9.2
22,CC(=O)c1ccc(N2Cc3ccccc3C2=NC(=O)c2cccs2)cc1,-20.6
23,CCCCCCCCNC(=O)c1cccnc1SCC(=O)Nc1ccccc1OC,2.4

row,Structure (SMILES),"hERG current change (%, negative = inhibition) at 10uM [%]"
1,CCSc1nnc2n1C(C)(C)Cc1ccccc1-2,0.0135
2,O=C(NCC(O)COc1ccc([N+](=O)[O-])cc1)c1ccccc1 (centres unmarked),-40.4
3,N#Cc1nc(-c2ccc(F)cc2)oc1NCCCn1ccnc1,-49.3
4,COc1ccc(NP(=O)(Nc2ccc(OC)cc2)Oc2ccccc2)cc1,-13.9
5,Cc1c[n+]([O-])n(-c2ccc(C(=O)O)cc2)n1,0.473
6,Cc1ccc2c(c1)N(C(=O)CCC(=O)NCCCN1CCN(C)CC1)CCO2,-5.06
7,CCC(=O)NCCn1c(C)cc2ccccc21,-0.267
8,Cc1ccccc1-n1nc2c(c1NC(=O)c1ccc3c(c1)OCO3)CS(=O)(=O)C2,-17.6
9,COc1ccc(-c2nc3ccccc3c(=O)n2CCCN2CCOCC2)cc1,6.17
10,COc1ccc(OC)c(NC(=O)COC(=O)c2ccc(OC)c(S(=O)(=O)N3CCCC3)c2)c1,16.9
11,COc1ccc(-c2cc(C)no2)cc1S(=O)(=O)N1CCN(c2ccccn2)CC1,-63.7
12,Cc1cc(N2CCN(c3ccc(F)cc3)CC2)n2ncnc2n1,-57.6
13,O=C1c2ccccc2C(=O)N1CCCCN(C(=O)c1cc2ccccc2oc1=O)c1ccc(F)cc1F,1.03
14,Cc1ccccc1S(=O)(=O)Nc1nc2ccccc2nc1N1CCOCC1,7.22
15,CN(Cc1ccccc1)C(=O)C1CCN(S(=O)(=O)c2ccc(-n3cnnn3)cc2)CC1,-75.2
16,Cc1cccc(OCCc2nnc(N)s2)c1C,15.2
17,Cc1ccc(Cl)cc1NC(=O)C1CCCN1S(=O)(=O)c1ccc(-c2ccc(=O)[nH]n2)s1 (centres unmarked),-65.4
18,Cn1cc(C(=O)c2ccc(F)cc2)cc1-c1nc2ccccc2n1C,-50.5
19,CNCc1ccccc1OCc1ccccc1F.Cl,-4.37
20,COc1ccc(C)cc1S(=O)(=O)N1CCCC(N2CCOCC2)C1 (centres unmarked),13.4
21,CCOC(=O)c1c(NC(C)=O)sc2c(OCCN(CC)CC)c(Br)ccc12,-54.8
22,CCc1nnc(NC(=O)CSc2ncc(-c3ccccc3)n2C)s1,-0.226
23,CCCc1noc2c1/C(=N\O)CC(CC(C)SCC)C2 (centres unmarked),-11.1

row,Structure (SMILES),"hERG current change (%, negative = inhibition) at 10uM [%]"
1,CCCC(=O)N1CCC(CCC(=O)NC2CC2)CC1,7.63
2,CCOC(=O)C1CCN(Cc2ccc(OC)c(OCc3ccccc3)c2)CC1,-38.3
3,Cc1cccc(NC(=O)CSCC(=O)N2CCN(c3cccc(C(F)(F)F)c3)CC2)c1,-21.8
4,CCCCCC(O)CCC(=O)NNC1=CC(=O)CC(C)(C)C1 (centres unmarked),13.9
5,CCn1c(Cn2nnc(-c3ccccc3)n2)nnc1SCC(=O)Nc1ccccc1,-7.39
6,Cc1cc(N2CCc3ccccc32)n2ncnc2n1,-0.558
7,O=C(c1ccccc1)N1CCN=C1SCc1ccc([N+](=O)[O-])cc1,-56.4
8,Cc1ccc(Cn2ccsc2=NC(=O)COC(=O)C(C)C)cc1,-15.3
9,Cc1ccc(-n2cc(CN(C)CCc3cn[nH]c3)c(-c3cccc(C)c3)n2)cc1,-68
10,CN(C)CCN(CC1CCCN(Cc2ccccc2F)C1)C(=O)Cc1c(F)cccc1F (centres unmarked),-9.05
11,O=C(N/N=C\c1c(O)ccc2ccccc12)c1ccc(Cn2cccn2)o1,9.2
12,CC1(C)NC(=O)N(CC(O)COc2ccccc2C(=O)Nc2ccccc2)C1=O (centres unmarked),-6.2
13,CCOC(=O)N1CCN(CC(O)COc2cc(C)cc(C)c2)CC1.Cl (centres unmarked),-12.7
14,O=C(c1cc(O)c(O)c([N+](=O)[O-])c1)c1ccccc1F,2.56
15,CC(C)Cn1c(N)c(C(=O)COC(=O)CCc2nc3ccccc3c(=O)[nH]2)c(=O)n(C)c1=O,-36
16,CCn1c(=O)c([N+](=O)[O-])c(NC2CCS(=O)(=O)C2)c2ccccc21 (centres unmarked),5.85
17,CCOc1cccc(OCCOCCN2CCCC2)c1,-10.1
18,Cc1cccc(N2CCN(C(=O)c3ccncc3)CC2)c1C,-37
19,S=C(NCCc1ccccc1)N1CCCC1,9.47
20,O=C(COc1ccc(Cl)cc1)N1CCCCC1,-5.82
21,CCOc1ccc(C)cc1S(=O)(=O)Nc1ccc(Cl)cn1,-3.98
22,COc1ccc(F)c(CN2CCC(n3nccc3NC(=O)C3CCOC3)CC2)c1 (centres unmarked),5.47
23,CCCCOc1ccc(-c2c(C(=O)Nc3ccccc3)c(C)[nH]c(=S)c2C#N)cc1,12.1
